This is an account of results in PubChem BioAssay.

The structures appear in SMILES notation. Records with an inconclusive call do not appear. Calls of active or inactive are those of the source.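 Rule for the calls, unless noted: active = growth inhibition above 25% in both replicates, a cutoff set 3 SD above the mean; inconclusive = above 25% in only one replicate; inactive = the rest.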

The nature of assay [1]: Her2 expression decrease, cell viability multiplex – SKBR3 breast tumor cells, AlphaScreen, ATP viability, primary screen (AID 461;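 active = Her2 level under about 52% in both replicate screens, with viability over 70% of control, limit read from the data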;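 for Her2 level: lower value means less Her2 protein in the cells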;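 for viability: percent of carrier control wells set as 100% viability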). The settings on record: SKBR3 Her2 protein level, 18-24 h, measured here: SKBR3 viability, ATP luminescence, at 10 µM.
For assay [2], the target named is Receptor tyrosine-protein kinase erbB-2 (Homo sapiens) (UniProt P04626). The assay is described as above. The settings on record: 18-24 h, at 10 µM, stronger effect = lower value.
A short description of assay [3]: reduced viability of SK-BR-3 breast cancer cells – cell-based, 24 h, human, pilot screen (AID 572;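 active = viability at or below 10% of carrier control in both of two separate runs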;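 note: compound exposure lasted between 18 and 24 h rather than exactly 24 h; 100% = carrier-treated control wells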). The settings on record: SK-BR-3 viability, CellTiter-Glo luminescence, at 10 µM, stronger effect = lower value.
A short description of assay [4]: HUVEC growth inhibition – cell-based, human, primary screen (AID 575;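 active = viability at or below 30% in both replicate assays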;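 note: 100% = median of untreated cell wells with 0.1% DMSO on each plate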). As to conditions: HUVEC proliferation, CellTiter-Glo luminescence, 72 h; at 10 µM; stronger effect = lower value.
Assay [5] in a line: H69AR cell proliferation blockers – human, duplicate replicates, primary screen (AID 580;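 active = viability at or under a set limit in both replicates, limit being median viability minus 3 SD, cut at about 48% in these data, passing the limit was not always enough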;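 note: 100% = mean luminescence of untreated wells and 0% = no signal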). As to conditions: H69AR lung tumor cells viability, ATP luminescence, 72 h; at 10 µM; stronger effect = lower value.
The nature of assay [6]: MRP1 drug-resistance reversers in H69AR cells – cell-based, doxorubicin co-treatment, pilot screen (AID 601;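 active = viability loss from added drug above about 55%, and viability with drug at most 40%, in both replicates, limit read from the data, passing the limit was not always enough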). As to conditions: CellTiter-Glo, 72 h, at 10 µM; for differential viability (reversal): stronger effect = higher value.
Assay [7] in a line: yeast transport mutant growth inhibition pilot in 384-well plates, post-Golgi transport modulator project (AID 636; in the data active = inhibition above about 31%). As to conditions: absorbance 615 nm, about 18 h, stronger effect = higher value.
Assay [8] is described as follows: growth suppression of yeast trafficking mutant, preliminary HTS, modulators of trafficking downstream of Golgi apparatus project, 1536-format plate, OD 615 nm (AID 637; in the data active = inhibition above about 30%). The settings on record: yeast transport mutant growth, absorbance 615 nm, 18 h; stronger effect = higher value.
Assay [9] in a line: S. cerevisiae growth inhibition in permissive medium (OD615), pilot counter-assay for S. cerevisiae lifespan shortening project, permissive growth control (AID 705). The settings on record: OD615, 24 h, at 10 µM, stronger effect = higher value.
Assay [10] can be described thus: S. cerevisiae growth inhibition in restrictive medium, OD615, pilot screen, restrictive growth control, yeast lifespan reduction project (AID 706;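 active = growth inhibition above a set limit, 3 SD over mean compound inhibition, in both replicates, cut at about 43% in these data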;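 note: modified DeaD lifespan yeast strain shifted to restrictive glucose medium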). As to conditions: OD615, 48 h, at 10 µM, stronger effect = higher value.
A short description of assay [11]: doxorubicin toxicity protection in MRP-1 cells – H69AR cells, CellTiter-Glo, duplicate, MRP-1 activator project, pilot screen (AID 807;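 active = viability increase at or above a cutoff of the median across tested compounds plus 3 SD, cut at about 8.5% in these data, passing the limit was not always enough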;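 note: compound pretreatment 18-22 h then 72 h combined with doxorubicin; 0% = doxorubicin alone and 100% = vehicle without doxorubicin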). As to conditions: H69AR viability with doxorubicin, CellTiter-Glo luminescence; at 10 µM; stronger effect = higher value.
Assay [12] can be described thus: viability of HCT116 without oncogenic beta-catenin – human colon tumor cells, pilot screen (AID 823;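 active = cell viability at or below a set limit in both duplicate runs, the limit being the all-compound median minus 4 SD, cut at about 23% in these data, passing the limit was not always enough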;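 note: 0% = wells killed by 20 µM Hyamine and 100% = untreated DMSO cell wells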). As to conditions: HCT116 beta-catenin knockout viability, CellTiter-Glo, 60 h; at 10 µM; stronger effect = lower value.
Assay [13] is described as follows: viability of PTEN-null HCT116 cells – cell-based, HCT116 clonal line, CellTiter-Glo, pilot screen (AID 824;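 active = viability at or below 27.92% in each of two runs, the all-compound median minus 4 SD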;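 note: 0% = 20 µM Hyamine control and 100% = vehicle cell control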). The settings on record: HCT116 PTEN-deleted viability, 60 h, at 10 µM, stronger effect = lower value.
The nature of assay [14]: RAM pathway blockade in budding yeast – dse1pr::URA3 reporter, 5-FOA selection, pilot screen (AID 869;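 active = inhibition over a set limit, the all-compound mean plus 3 SD, in both replicate runs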;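 note: 0% = DMSO wells with no growth and 100% = 10 µM 1-NA-PP1 with full growth; RAM network block rescues cells from 5-FOA so hits raise OD615 growth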). As to conditions: S. cerevisiae dse1pr::URA3 5-FOA growth, OD615, 2 d; at 10 µM; stronger effect = higher value; strain carries analog-sensitive mutant Cbk1 kinase.
Assay [15] is described as follows: RAM signaling pathway blockade in yeast – S. cerevisiae, Pdr1DBD-CYC8 efflux-inhibited sensitized strain, primary screen (AID 1298;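 active = RAM network inhibition above 8.4% in each of two replicates, 3 SD over the compound average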;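 note: 0% = DMSO untreated cells without growth and 100% = 10 µM 1-NA-PP1 full growth; higher means more yeast growth rescued from 5-FOA killing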). The settings on record: S. cerevisiae cbk1-as DSE1-URA3 strain, 5-FOA growth OD615, 2 d; at 50 µM; stronger effect = higher value.
[16] abbreviates: H69AR cells + 2 uM doxorubicin, measured here: viability with 2 uM doxorubicin, stronger effect = lower value.
[17] abbreviates: H69AR cells, compound alone cytotoxicity.

Chain of Receptor tyrosine-protein kinase erbB-2 (Homo sapiens) (P04626 whole entry, looked up): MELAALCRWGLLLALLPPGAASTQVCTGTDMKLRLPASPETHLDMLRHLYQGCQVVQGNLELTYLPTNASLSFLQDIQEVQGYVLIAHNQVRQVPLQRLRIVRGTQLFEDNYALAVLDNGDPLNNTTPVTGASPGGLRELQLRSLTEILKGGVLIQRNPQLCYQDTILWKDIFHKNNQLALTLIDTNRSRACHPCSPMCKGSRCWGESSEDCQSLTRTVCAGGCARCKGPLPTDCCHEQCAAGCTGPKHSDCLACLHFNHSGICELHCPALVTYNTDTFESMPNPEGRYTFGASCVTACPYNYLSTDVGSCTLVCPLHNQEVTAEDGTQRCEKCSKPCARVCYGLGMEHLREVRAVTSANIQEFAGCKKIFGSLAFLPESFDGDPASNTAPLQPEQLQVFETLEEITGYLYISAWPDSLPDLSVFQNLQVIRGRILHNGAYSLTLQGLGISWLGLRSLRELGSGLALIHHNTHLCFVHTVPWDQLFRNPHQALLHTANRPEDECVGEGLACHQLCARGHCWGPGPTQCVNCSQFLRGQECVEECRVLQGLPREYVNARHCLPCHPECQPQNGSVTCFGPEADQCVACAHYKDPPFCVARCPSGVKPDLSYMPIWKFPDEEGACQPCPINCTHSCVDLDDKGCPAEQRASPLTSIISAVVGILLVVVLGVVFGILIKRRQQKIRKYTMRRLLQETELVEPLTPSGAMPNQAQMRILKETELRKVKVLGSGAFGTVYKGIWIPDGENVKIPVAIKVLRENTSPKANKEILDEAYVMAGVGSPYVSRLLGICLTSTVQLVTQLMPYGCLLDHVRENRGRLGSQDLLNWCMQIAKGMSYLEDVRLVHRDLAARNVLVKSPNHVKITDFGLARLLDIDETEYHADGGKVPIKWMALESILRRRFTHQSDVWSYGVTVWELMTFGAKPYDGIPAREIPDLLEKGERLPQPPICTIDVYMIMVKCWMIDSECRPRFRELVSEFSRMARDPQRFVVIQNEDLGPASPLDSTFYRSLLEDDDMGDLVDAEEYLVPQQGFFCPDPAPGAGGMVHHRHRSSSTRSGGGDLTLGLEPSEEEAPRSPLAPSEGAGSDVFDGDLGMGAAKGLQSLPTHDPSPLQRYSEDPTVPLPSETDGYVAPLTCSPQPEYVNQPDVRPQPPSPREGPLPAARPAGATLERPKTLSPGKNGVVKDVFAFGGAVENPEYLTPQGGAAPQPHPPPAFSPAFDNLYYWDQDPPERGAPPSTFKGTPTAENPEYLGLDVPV

With `Cc1cccc(C)c1OCc1nnc(SCC(=O)Nc2ccccc2F)o1`, the viability in [1] was 95.5%; in assay [3], 95.5% (inactive); in assay [4], 108% (inactive); in assay [5] it was 83% (inactive); in [6] (setting [16]) it was 90.2%; in assay [6] (setting [17]), 83%. The viability was 98.8% (inactive) in assay [12] and 98.1% (inactive) in assay [13]. In addition, the Her2 level in assay [2] is 101% (inactive). For the same molecule, the differential viability (reversal) in assay [6] (H69AR cells + 2 uM doxorubicin) is -7.2% (inactive). In addition, the figures for the inhibition in assay [7], in [8] and in assay [14] were -5.2% (inactive), -5.17% (inactive) and 3.38% (inactive), respectively. Also, the growth inhibition in assay [9] is -12.4% (inactive); in assay [10] it was -9.96% (inactive). The viability increase in assay [11] is -1.03% (inactive). Besides, the RAM network inhibition in assay [15] was 3.85% (inactive).
In the case of `CCc1ccc(N2CC34C=CC(O3)C(C(=O)OC)C4C2=O)cc1` (stereo not given), the viability in assay [1] was 102%; in assay [3] it was 102% (inactive); in assay [4], 96.7% (inactive); in assay [5], 94.2% (inactive); in assay [6] (setting [16]) it was 82.2%; in [6] (setting [17]) it was 94.2%. The viability in assay [12] was 102% (inactive); in assay [13], 99.7% (inactive). In addition, the Her2 level in [2] is 104% (inactive). Moreover, in [6] (H69AR cells + 2 uM doxorubicin), the differential viability (reversal) is 12% (inactive). Moreover, the results for the inhibition in [7], in assay [8] and in assay [14] were -2.8% (inactive), -1.17% (inactive) and 0.255% (inactive), respectively. Besides, the growth inhibition is -6.25% (inactive) in [9] and 3.24% (inactive) in assay [10]. Also, in assay [11], the viability increase is 0.55% (inactive). Moreover, the RAM network inhibition in [15] was 0.11% (inactive).
Turning to `COc1ccccc1OCC(=O)N1CCN(c2ccccc2OC)CC1`, the viability in [1] is 93.5%; in assay [3], 93.5% (inactive); in assay [4], 111% (inactive); in assay [5] it was 104% (inactive); in assay [6] (setting [16]), 91.2%; in assay [6] (setting [17]), 104%. The viability was 96.9% (inactive) in assay [12] and 95% (inactive) in [13]. The Her2 level in [2] is 124% (inactive). Besides, in [6] (H69AR cells + 2 uM doxorubicin), the differential viability (reversal) was 13.2% (inactive). Also, the results for the inhibition in [7], in [8] and in assay [14] were 3.78% (inactive), -2.7% (inactive) and 0.87% (inactive), respectively. Moreover, the growth inhibition in assay [9] was -3.77% (inactive); in assay [10] it was -2.73% (inactive). In addition, the viability increase in [11] is -2.73% (inactive). Moreover, the RAM network inhibition in assay [15] was -1.28% (inactive).
Take `Cc1cccc(Cn2c(SCCN3CCCCC3)nc3c2c(=O)[nH]c(=O)n3C)c1`: the viability was 75% in assay [1]; 75% (inactive) in [3]; 75.6% (inactive) in assay [4]; 73.7% (inactive) in assay [5]; 79.8% in assay [6] (setting [16]); 73.7% in assay [6] (setting [17]). Moreover, the viability in [12] is 92.4% (inactive); in assay [13], 83.1% (inactive). Moreover, the Her2 level in assay [2] is 96.5% (inactive). In addition, in [6] (H69AR cells + 2 uM doxorubicin), the differential viability (reversal) was -6.01% (inactive). The inhibition is -1.73% (inactive) in assay [7], 5.5% (inactive) in [8] and 2.78% (inactive) in assay [14]. In addition, the growth inhibition is -16.1% (inactive) in [9] and -11.3% (inactive) in assay [10]. Also, in [11], the viability increase was -2.89% (inactive). For the same molecule, in [15], the RAM network inhibition is 0.26% (inactive).
For the molecule `Cn1c(=O)c2c(nc(CN3CCN(Cc4ccccc4)CC3)n2Cc2cccc(Cl)c2)n(C)c1=O`, the viability is 93.5% in [1]; 93.5% (inactive) in [3]; 69.9% (inactive) in assay [4]; 57.7% (inactive) in assay [5]; 20.9% in assay [6] (setting [16]); 57.7% in assay [6] (setting [17]). Besides, the viability is 60.8% (inactive) in [12] and 58.7% (inactive) in assay [13]. Moreover, the Her2 level in [2] is 81.5% (inactive). In addition, the differential viability (reversal) in assay [6] (H69AR cells + 2 uM doxorubicin) is 36.9% (inactive). For the same molecule, the figures for the inhibition in [7], in assay [8] and in [14] were -6.67% (inactive), 5.5% (inactive) and 1% (inactive), respectively. Further, the growth inhibition was 3.47% (inactive) in assay [9] and -0.975% (inactive) in assay [10]. For the same molecule, the viability increase in assay [11] was -2.86% (inactive). The RAM network inhibition in assay [15] is 4.53% (inactive).
